# Records with an inconclusive call do not appear. Values without a mark were called inactive. Calls of active or inactive are those of the source. Calls come from the whole dose curve; as a rule, active = well fitted curve in the direction sought with a large enough effect; inconclusive = small, poorly fitted or top-dose-only effect, or another doubt; inactive = no such curve, though single readings can be large; an effect the other way counts as inactive or inconclusive. Residues, ends and D or L forms follow the SMILES beside them. *: point of attachment. Cbz = O=C(OCc1ccccc1)*
# Tested on: not listed separately
# Experiment: Drug repurposing screens with cells derived from glioblastoma tumor samples (AID 1345199); note: nearly all actives have a fitted effect of over 40% in size
# Conditions: GBM patient neurospheres viability, ATP luminescence, 48 h; Potency: tumour line A; series mostly up to 46.1 µM; activity, negative = cell killing: at the top concentration
# How it was run: (§1)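 Four patient lines of CD133+ GBM neurospheres were screened at several concentrations; hits were retested in those lines plus three slower-growing GBM lines, using 48-hour treatment and ATP-based viability.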
# % is set by controls: 0 for no effect and ±100 for the full control effect; potency is the fitted concentration of half-maximal effect.
row,SMILES,Potency
1,O=C1c2c(O)cccc2[C@@H]([C@@H]2O[C@H](CO)[C@@H](O)[C@H](O)[C@H]2O)c2cc(CO)cc(O)c21,inactive
2,O=C(O)C(=O)Nc1cccc(C2=NN=N[N]2)c1,inactive
3,CC1(C)[C@H](O[C@H]2O[C@H](C(=O)O)[C@@H](O)[C@H](O)[C@H]2O[C@@H]2O[C@H](C(=O)O)[C@@H](O)[C@H](O)[C@H]2O)CC[C@@]2(C)[C@H]1CC[C@]1(C)[C@H]2C(=O)C=C2[C@H]3C[C@@](C)(C(=O)O)CC[C@]3(C)CC[C@]21C,inactive
4,N[C@H]1CN(c2c(F)cc3c(=O)c(C(=O)O)cn(C4C[C@@H]4F)c3c2Cl)CC12CC2 (stereo not given in full),inactive
5,COC1=C(OC)C(=O)C(CC=C(C)CCC=C(C)CCC=C(C)CCC=C(C)CCC=C(C)CCC=C(C)CCC=C(C)CCC=C(C)CCC=C(C)CCC=C(C)C)=C(C)C1=O,inactive
6,CCCCCCCCCCCCCCCC(=O)OC[C@@H](NC(=O)C(Cl)Cl)[C@H](O)c1ccc([N+](=O)[O-])cc1,inactive
7,Nc1ccn(C[C@@H](CO)OCP(=O)(O)O)c(=O)n1,inactive
8,Cc1onc(-c2ccccc2)c1C(=O)N[C@@H]1C(=O)N2[C@@H](C(=O)O)C(C)(C)S[C@@H]12,inactive
9,C[C@H]1C[C@H]2[C@@H]3CCC4=CC(=O)C=C[C@]4(C)[C@@H]3C(=O)C[C@]2(C)[C@@]1(O)C(=O)CO,inactive

# Tested on: astro (control astrocytes)
# Experiment: as above
# Conditions: viability, ATP luminescence, 48 h; series mostly up to 45.9 µM; activity, negative = cell killing: at the top concentration
# How it was run: as §1
SMILES,"activity, negative = cell killing",Potency
O=C1c2c(O)cccc2[C@@H]([C@@H]2O[C@H](CO)[C@@H](O)[C@H](O)[C@H]2O)c2cc(CO)cc(O)c21,-6.76%,–
O=C(O)C(=O)Nc1cccc(C2=NN=N[N]2)c1,-10.4%,–
CC1(C)[C@H](O[C@H]2O[C@H](C(=O)O)[C@@H](O)[C@H](O)[C@H]2O[C@@H]2O[C@H](C(=O)O)[C@@H](O)[C@H](O)[C@H]2O)CC[C@@]2(C)[C@H]1CC[C@]1(C)[C@H]2C(=O)C=C2[C@H]3C[C@@](C)(C(=O)O)CC[C@]3(C)CC[C@]21C,-2.25%,–
CC(C)N1[N]C(=C2C=c3cc(O)ccc3=N2)c2c(N)ncnc21,–,3.55 µM (active)
N[C@H]1CN(c2c(F)cc3c(=O)c(C(=O)O)cn(C4C[C@@H]4F)c3c2Cl)CC12CC2 (stereo not given in full),-10.7%,–
COC1=C(OC)C(=O)C(CC=C(C)CCC=C(C)CCC=C(C)CCC=C(C)CCC=C(C)CCC=C(C)CCC=C(C)CCC=C(C)CCC=C(C)CCC=C(C)C)=C(C)C1=O,-6.51%,–
CCCCCCCCCCCCCCCC(=O)OC[C@@H](NC(=O)C(Cl)Cl)[C@H](O)c1ccc([N+](=O)[O-])cc1,-10.1%,–
Nc1ccn(C2CO[C@H](CO)O2)c(=O)n1 (stereo not given in full),-15.5%,–
Cc1ccccc1C(=O)Nc1ccc(C(=O)N2CCCC(O)c3cc(Cl)ccc32)c(C)c1 (stereo not given),-19.1%,–
Nc1ccn(C[C@@H](CO)OCP(=O)(O)O)c(=O)n1,-6.73%,–
C#CCC(Cc1cnc2nc(N)nc(N)c2n1)c1ccc(C(=O)N[C@@H](CCC(=O)O)C(=O)O)cc1 (stereo not given in full),-21.2%,–
Cc1onc(-c2ccccc2)c1C(=O)N[C@@H]1C(=O)N2[C@@H](C(=O)O)C(C)(C)S[C@@H]12,-7.67%,–
C[C@H]1C[C@H]2[C@@H]3CCC4=CC(=O)C=C[C@]4(C)[C@@H]3C(=O)C[C@]2(C)[C@@]1(O)C(=O)CO,2.41%,–
CCCCCCCN(CC)CCCC(O)c1ccc(NS(C)(=O)=O)cc1 (stereo not given),-19.2%,–

# Tested on: not listed separately
# Experiment: qHTS assay to identify inhibitors of the type 1 interferon - major histocompatibility complex class I in skeletal muscle: Counter screen cell viability and HiBit confirmation (AID 1347412); note: nearly all actives have a fitted effect of over 60% in size
# Conditions: iHSKM muscle cells + IFN-b, HiBiT or CellTiter-Glo, 24 h; Potency: HiBiT; Viability, at 45.9 µM (top of the series); activity change, negative = inhibition: at the top concentration
# How it was run: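 CRISPR HLA-B*08:01-HiBit immortalized human myoblasts (C25cl48) stimulated with 4 ng/ml IFN-beta and compounds (12-point 1:3, top 46 uM final) for 24 h at 37 C. Duplicate plates read by HiBit lytic luminescence or CellTiter Glo ATP.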
SMILES,Potency,"activity change, negative = inhibition"
COc1cc(O)c2c(c1)C1OC1C[C@H](O)[C@H](O)C(=O)C=CC[C@H](C)OC2=O (stereo not given in full),8.83 µM (active),–
CCOC(=O)[C@@H](N)Cc1ccc(-c2cc(O[C@H](c3ccc(Cl)cc3-n3ccc(C)n3)C(F)(F)F)nc(N)n2)cc1,19.8 µM (active),–
Cc1cnc(Nc2ccc(CN3CCOCC3)cc2)nc1Nc1cccc(S(=O)(=O)NC(C)(C)C)c1,8.83 µM (active),–
c1cc(N[C@@H]2CCNC2)nc(-c2cnc3ccc(-c4cn[nH]c4)cn23)c1,inactive,–
CCCCC(=O)O[C@]1(C(=O)CO)[C@@H](C)C[C@H]2[C@@H]3CCC4=CC(=O)C=C[C@]4(C)[C@@]3(F)[C@@H](O)C[C@@]21C,–,11.3%
CC(C)c1cnn2c(NCc3ccccc3)cc(NCCCCCCN)nc12,inactive,–
CCS(=O)(=O)Nc1ccc2[nH]c(O)c(C(=Nc3ccc(CN4CCCCC4)cc3)c3ccccc3)c2c1,0.625 µM (active),–
CN(C)CCN1C(=O)c2cccc3cc(N)cc(c23)C1=O,8.83 µM (active),–
COc1cc(CCc2cc(NC(=O)c3ccc(N4C[C@@H](C)N[C@@H](C)C4)cc3)n[nH]2)cc(OC)c1,–,"-16% [HiBiT, at 45.9 µM]"
OCCNC1CCCc2c1[nH]c1ccc(-c3ccccc3)cc21 (stereo not given),–,-29.7%
Cc1cnc(NC(=O)Nc2cc(Br)c(C)cc2OC[C@@H]2CNCCO2)cn1,inactive,–
Cc1cc(Nc2ncc3c(n2)N(C)C(=O)N(c2cc(NC(=O)c4cccc(C(F)(F)F)c4)ccc2C)C3)n(C)n1,0.883 µM (active),–
CC(C)C[C@@H](C=O)NC(=O)[C@H](CC(C)C)NC(=O)[C@H](CC(C)C)NC(=O)OCc1ccccc1 (Cbz-Leu-Leu-Leu-aldehyde),6.25 µM (active),–
CC(C)(N)c1ccc(-c2nc3ccccc3nc2-c2ccccc2)cc1,–,"23.9% [HiBiT, at 45.9 µM]"
CC(C)C[C@H](NC(=O)[C@@H](NC(=O)c1cccc(-c2ccccc2)n1)[C@@H](C)O)B(O)O,0.0557 µM (active),–
Cc1cnc(Nc2ccc(N3CCN(C)CC3)cc2)nc1Nc1cccc(S(=O)(=O)NC(C)(C)C)c1,2.79 µM (active),–
CC(C)c1cc(C(C)C)c(CC(=O)NS(=O)(=O)Oc2c(C(C)C)cccc2C(C)C)c(C(C)C)c1,–,-16.8%
N#Cc1c(C2CCNCC2)cc(-c2c(O)cccc2OCC2CC2)nc1N,–,-7.5%
COC[C@H](NC(=O)c1cnc(C)s1)C(=O)N[C@@H](COC)C(=O)N[C@@H](Cc1ccccc1)C(=O)[C@@]1(C)CO1,0.198 µM (active),–
Cn1cc(CNCC2CCN(c3ncc(C(=O)NO)cn3)CC2)c2ccccc21,0.157 µM (active),–
CCc1ccc(C(=O)Nc2cc(CN3CCN(C)CC3)cc(C(F)(F)F)c2)cc1C#Cc1cnc2ccnn2c1,24.9 µM (active),–
Cc1ccc2nc(NCCN)c3ncc(C)n3c2c1,3.13 µM (active),–
